Counter-ions that a name gives are not always drawn.
test system: P. vulgatus RND KO; assay: growth AUC normalised to DMSO control (median) (fraction of control); higher = less growth inhibition, active = hit call of the paper; settings: 20 µM;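 active = normalised median growth AUC below 0.1 of DMSO control; inactive = AUC 0.1 or higher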
Method in brief: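 In 96-well plates of mGAM seeded at OD578 0.01, strains that had been passaged twice overnight without oxygen were exposed to approved-drug library compounds at 20 μM with 1% DMSO. Hourly OD578 readings were taken for 24 h in an anaerobic incubator. The trapezoidal-rule area under the curve, with curves truncated at entry into stationary phase, was expressed relative to same-plate vehicle wells as the median of three biological replicates.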
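Further: active when median AUC fell below 0.1.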

Row | SMILES | growth AUC normalised to DMSO control
1 | O=C(Cn1c(=O)sc2ccc(Cl)cc21)N1CCN(CCO)CC1 [Tiaramide Hydrochloride] | 1 (inactive)
2 | O=P(O)(O)C(O)(Cn1ccnc1)P(=O)(O)O [Zoledronic acid hydrate] | 0.972 (inactive)
3 | O=C(O)CCNC(=O)c1ccccc1 [Betamipron] | 1 (inactive)
4 | Cc1cn(-c2cc(NC(=O)c3ccc(C)c(Nc4nccc(-c5cccnc5)n4)c3)cc(C(F)(F)F)c2)cn1 [Nilotinib] | 1.03 (inactive)
5 | OC(CNCC(O)C1CCc2cc(F)ccc2O1)C1CCc2cc(F)ccc2O1 (stereo unspecified) [Nebivolol hydrochloride] | 0.957 (inactive)
6 | N#C/C(=C1/SCC(c2ccccc2Cl)S1)n1ccnc1 (stereo unspecified) [Lanoconazole] | 1.04 (inactive)
7 | Nc1ccc2cc3ccc(N)cc3nc2c1 [Proflavine hemisulfate] | 0.996 (inactive)
8 | COc1ccc2cc1Oc1ccc(cc1)C[C@H]1c3c(cc4c(c3Oc3cc5c(cc3OC)CCN(C)[C@@H]5C2)OCO4)CCN1C [Cepharanthine] | 0.999 (inactive)
9 | COc1cc2c(cc1OC)CC(=O)N(CCCN(C)C[C@H]1Cc3cc(OC)c(OC)cc31)CC2 [Ivabradine hydrochloride] | 1 (inactive)
10 | CC(C)C(=O)OCC(=O)[C@@]12O[C@H](C3CCCCC3)O[C@@H]1C[C@H]1[C@@H]3CCC4=CC(=O)C=C[C@]4(C)[C@H]3[C@@H](O)C[C@@]12C [Ciclesonide] | 1.02 (inactive)
11 | CCOC(=O)c1c(N)sc2c1CCN(Cc1ccccc1)C2 [Tinoridine hydrochloride] | 0.91 (inactive)

— the supplement of paper PMC12350171
